In all, about 52,000 compounds went through this assay and about 4,300 (8.3%) were called active. The list comes from a sample in which actives are over-represented; it also holds similar structures and randomly drawn compounds. Values without a mark were called inactive. Rule as the data show it: active = survival mostly below about 52% (no sharp cut-off); inactive = mostly above about 56%.

In this test the test system is DeltatarO mutant. Kind of test: growth inhibition of S. aureus wild type versus tarO mutant, primary screen, teichoic acid synthesis inhibitors, RN4220, OD600 (AID 463173). The settings on record: OD600, 18 h, stronger effect = lower value, screened at 18.75 µg/mL (by protocol).
On to `CCCN1C(C(=O)c2ccccc2)=C(OC(=O)C(C)(C)C)c2ccccc2S1(=O)=O`, for which the survival is 53%. The figure for `COc1ccc(Cl)cc1NC(=O)C(OC)c1ccccc1` (stereo not drawn) is 83%; for `CS(=O)(=O)n1nc(-c2ccco2)nc1NCc1ccccc1Cl` it is 61%; for `CCOC(=O)c1cnc2cc(C(F)(F)F)ccc2c1N1CCN(c2ccc(F)cc2)CC1` it is 57%.

In the case of `Cc1ccc(N(C)S(=O)(=O)c2nnc(NC(=O)c3ccco3)s2)cc1`, the survival is 57%.

For `Cc1ccc2nc(CSc3nnc(NC(=O)C(C)C)s3)cc(=O)n2c1`, the survival is -1% (active). For `COc1ccc(Cn2c(CNC(=O)Cc3cccc([N+](=O)[O-])c3)nc3cccnc32)cc1` the value was -5% (active); for `COc1ccc(S(=O)(=O)N2CCC(C(=O)Nc3ccc(Oc4ccccc4)cc3)CC2)cc1`, 72%. For `COc1ccc(-c2nc3ccccc3o2)cc1NC(=O)c1cccnc1` the value was 45% (active); for `CCC(=O)NC1CCC(c2ccccc2)CC1` (stereo not drawn), 97%; for `Cc1ccc2nc(NCc3ccccc3Cl)c3nnnn3c2c1`, 91%.

`COc1ccccc1C(=O)N1CCN(Cc2cc(=O)oc3cc(C)ccc23)CC1`: the survival is 38% (active). For `CCOc1cc(-c2nc(-c3ccc(-c4ccccc4)nc3OCC)no2)cc(OCC)c1OCC` the value was 53%; for `NS(=O)(=O)c1ccc(NC(=O)c2ccc3c(c2)CCN3S(=O)(=O)c2ccccc2)cc1`, 43% (active).

For `COc1cccc(NC(=O)Cn2c(=O)n(Cc3ccccc3)c(=O)c3ccccc32)c1`, the survival was 125%. For `N#Cc1cccc(NC(=O)CCNS(=O)(=O)c2ccc3c(c2)CCN3C(=O)C2CC2)c1` the value was 82%; for `COc1cccc(N2CC(NC(=O)c3ccco3)CC2=O)c1` (stereo not drawn), 37% (active); for `COc1ccc2c(c1)CC(C(=O)Nc1ccc(OC)cc1OC)CO2` (stereo not drawn), 89%. For `O=c1oc2ccccc2cc1-c1nc(-c2cccc(Cl)c2)cs1` the value was 102%. As to `CCOC(=O)N1CCC(NC(=O)c2cnn(-c3cccc(C)c3)c2-n2cccc2)CC1`, the survival was 85%.

For the molecule `CCOC(=O)c1cnc2ccccc2c1Nc1ccc(N2CCOCC2)cc1`, the survival was 63%. For `CSCCC(NS(=O)(=O)c1ccc2c(c1)oc(=O)n2C)C(=O)NCc1ccc(Cl)cc1` (stereo not drawn) the value was 92%; for `O=C(c1cc2ccc3cccnc3c2[nH]1)N1CCCCC1`, 69%; for `CCOC(=O)c1c(NC(=O)c2ccc(F)cc2)sc2c1CCC(CC)C2` (stereo not drawn), 9% (active). The figure for `Cn1nnnc1SCCCNCc1ccccc1OCc1ccccc1F` is 72%; for `COC(=O)c1ccccc1NC(=O)c1cc2ccccn2n1` it is 73%. The figure for `O=C(Nc1cc2c(cc1C(=O)c1cccc(Br)c1)OCCO2)c1ccccc1F` is 28% (active); for `Cc1ccc2c(c1)c(=O)c(C(=O)c1ccc3c(c1)OCO3)cn2Cc1ccc(Cl)cc1` it is 46% (active).

For `Cc1ccc(CNC(=O)C2CCCN(c3nn4cc(-c5ccc(C)cc5)nc4s3)C2)cc1` (stereo not drawn), the survival was 93%. For `COc1ccccc1C(=O)Nc1nc(-c2ccccc2)ns1` the value was 45% (active); for `O=C(NCc1ccccc1)c1nn(-c2ccccc2)nc1CO`, 108%; for `Cc1ccccc1Cn1c(=O)n(CCC(=O)NCc2ccco2)c(=O)c2sccc21`, 106%. For `COc1ccc(NC(=O)C2CCN(S(=O)(=O)c3ccc4[nH]c5c(c4c3)CCCCC5)CC2)cc1` the value was 113%. For `COc1ccc2cc(CNc3ccc(OC)c(OC)c3)c(=O)n(CC(=O)Nc3ccc(C)cc3)c2c1` the value was 74%; for `Cc1nn2c(=O)cc(COC(=O)c3ccc(NC(=O)c4cccc(Br)c4)cc3)nc2s1`, 97%; for `Cc1ccc(CN(Cc2ccco2)C(=O)c2oc3c(C)c(C)ccc3c2C)cc1`, 50%.

For `Cc1nn(C(=O)c2ccccc2F)c(C)c1S(=O)(=O)N1CCCCCC1`, the survival was 83%. For the molecule `CCOC(=O)c1cccc(NC(=O)c2cc3ccccn3n2)c1`, the survival is 124%.

Take `Cc1ccc(C)c(N2CCN(C(=O)c3ccc4c(Cl)c5c(nc4c3)CCCC5)CC2)c1`: the survival is 98%. For `O=C(Nc1cccc(Cl)c1N1CCOCC1)c1ccco1` the value was 90%; for `Cc1ccnc(NC(c2cc(C)ccc2O)c2ccc3cccnc3c2O)c1` (stereo not drawn), 4% (active). On to `O=C(CN1C(=O)COc2ccc(S(=O)(=O)N3CCOCC3)cc21)N1CCN(c2ccccc2)CC1`, for which the survival was 116%. The figure for `CC1CCCCN1C(=O)CSc1nc(C2CC2)nc2ccccc12` (stereo not drawn) is 82%; for `Cc1ccn2c(Nc3ccc4c(c3)OCCO4)c(-c3ccc(Cl)s3)nc2c1` it is 102%; for `CC(C)(C)OC(=O)N1CCC(c2c(C(=O)NCc3ccccc3)cnn2-c2cccc(F)c2)CC1` it is 108%.

Regarding `CC(C)Oc1ccc(C(=O)N2CCC(c3nc4ccccc4s3)CC2)cc1`, the survival was 49%.

Take `O=C(Cn1c(SCCOc2ccccc2)nc2ccccc21)N1CCOCC1`: the survival is 47%. Consider `CC1(C)CC(=O)C=C(NCC2CCNCC2)C1`, for which the survival was 95%. As to `COc1ccc2nc(NC(=O)c3nc(S(=O)(=O)Cc4ccc(C)cc4)ncc3Cl)sc2c1`, the survival was 82%. The figure for `CCOC(=O)Cn1c(=O)sc2ccccc21` is 94%; for `CCN(CC)c1ccc2cc(-c3nc(-c4cccs4)no3)c(=O)oc2c1` it is 83%.

As for `CCc1ccc(NC(=O)C2CCCN(S(=O)(=O)c3cccc4cccnc34)C2)cc1` (stereo not drawn), the survival is 58% (active). The figure for `CCN1C(=O)/C(=C2\C=Cc3ccccc3N2CC)SC1=S` is 77%.

`COc1ccc(OCCCCn2c(C3CC(=O)N(c4cccc(Cl)c4)C3)nc3ccccc32)cc1` (stereo not drawn): the survival was 86%. `COc1cccc(CNC(=O)c2ccc3c(c2)nc2n3CCC(C)C2)c1` (stereo not drawn): the survival is 72%.

For `Cc1ccc(C)c(CN2C(=O)c3ccccc3S(=O)(=O)c3ccc(C(=O)N4CCCCC4)cc32)c1`, the survival is 61%. The figure for `CCOC(=O)c1cc2c(=O)n3ccccc3nc2n(C)c1=NC(=O)c1c(-c2ccccc2Cl)noc1C` is 141%; for `O=C(NCCC1=CCCCC1)c1ccc2c(c1)sc1nc(-c3ccc(F)cc3)cn12` it is 63%. The figure for `CCCc1nnc(NC(=O)c2cc(=O)c3ccccc3o2)s1` is 63%. The figure for `Cc1cc(=O)[nH]c(SC(C)C(=O)Nc2ccccc2)n1` (stereo not drawn) is 90%; for `COc1ccccc1C(=O)Nc1cccc(C(=O)OCc2cc(=O)n3c4c(sc3n2)CCCC4)c1` it is 92%; for `Cc1ccc(-c2nc3ncccc3o2)cc1NC(=O)COc1ccc(C(C)C)cc1` it is 6% (active).

With `Cc1ccc(C)c(CN2C(=O)C(O)(c3c[nH]c4ccccc34)c3ccccc32)c1` (stereo not drawn), the survival is 142%. The figure for `CCOc1ccc(CNC(=O)c2ccc(-c3nc(CS(=O)(=O)c4ccccc4)c(C)o3)cc2)cc1` is 76%; for `Cc1ccc(Cn2c(C(=O)NCc3ccccc3Cl)cc3sccc32)cc1` it is 86%. For `CC(=O)NCCNC(=O)CCCc1nnc2n(CCC(C)C)c(=O)c3sccc3n12`, the survival was 90%. The figure for `COC(=O)c1ccc(NC(=O)Cn2cnc3c2c(=O)n(C)c(=O)n3C)cc1` is 80%; for `CC(C)(C)C(=O)NCCc1nc2ccccc2n1CCCCOc1ccccc1` it is 41% (active). For `CCC(=O)N1CCc2cc(S(=O)(=O)NC(CC(C)C)C(=O)NCc3ccc(C)cc3)ccc21` (stereo not drawn) the value was 97%. On to `CC(C)C(=O)NCC(c1ccc2c(c1)OCO2)N1CCN(c2ccccc2F)CC1` (stereo not drawn), for which the survival is 74%. The figure for `O=C(CCC1N=C2c3ccccc3N=C(SCc3cccc(Cl)c3)N2C1=O)NCCc1ccccc1` (stereo not drawn) is 63%. For `O=C(CSCc1nc2cccnc2n1C1CCCCC1)NCc1cccc(Br)c1` the value was 105%; for `COC(=O)c1ccc(Cn2nc(-c3ccc(C)c(C)c3)ccc2=O)cc1`, 67%. `CCc1c(C)c2ccc(O)c(CN3CCN(c4cc(Cl)ccc4C)CC3)c2oc1=O`: the survival is 54%.

Turning to `CCc1ccc(S(=O)(=O)c2nnn3c2nc(NCc2cccc(OC)c2)c2cc(Cl)ccc23)cc1`, the survival is 105%. Take `Nc1nonc1-c1nc2ccccc2n1CC(=O)Nc1cccc(Cl)c1Cl`: the survival was 66%. The figure for `COc1ccc(CCNS(=O)(=O)c2ccc(F)c(C(=O)Nc3ccc(Cl)cc3)c2)cc1OC` is 104%; for `CC(C)(C)OC(=O)N1CCC(c2c(C(=O)NCc3ccco3)cnn2-c2ccc(F)cc2)CC1` it is 88%; for `CCOC(=O)c1cc2c(=O)n3ccccc3nc2n(Cc2ccco2)c1=NC(=O)c1cc(C)cc(C)c1` it is 29% (active). For `CCOC(=O)C(=O)Nc1c(C(=O)Nc2cccc(F)c2)oc2ccccc12` the value was 97%. The figure for `Cc1ccc(CN2C(=O)C(O)(c3c[nH]c4ccccc34)c3cc(Cl)ccc32)cc1` (stereo not drawn) is -3% (active); for `COc1ccc(-c2[nH]c(-c3ccc(F)cc3)nc2SCC(=O)Nc2ccc(OC)c(OC)c2)cc1` it is 53%; for `O=C(COCc1cc(-c2ccc(F)cc2)on1)Nc1cccc(Cl)c1Cl` it is 46% (active). As for `CSc1ccc(CCNC(=O)c2ccc3c(c2)nc2n3CCC(C)C2)cc1` (stereo not drawn), the survival was 83%. For `CC1=Nc2cc(C(=O)NC3CCCC3)ccc2Sc2ccc(Br)cc21`, the survival is 57%. The figure for `O=C(NCc1ccccc1)c1ccc(CSc2nc3cccnc3n2Cc2cccc(F)c2)cc1` is 101%; for `CC1=C(c2ccc(C)c(C)c2)S(=O)(=O)N=C1N1CCC(C(=O)N2CCC(C(N)=O)CC2)CC1` it is -2% (active). In the case of `COc1ccc(S(=O)(=O)c2c(O)c3ccc(C(=O)NCc4ccc(Cl)cc4)cc3[nH]c2=O)cc1`, the survival is 89%. For `Cc1ccc(-n2c(SCC(=O)NC(C)(C)C)nc(O)cc2=O)cc1` the value was 107%; for `CCN1/C(=C\C(=O)C2CC2)Sc2ccccc21`, 81%; for `CC1CCc2c(sc(NC(=S)NC(=O)c3ccn(C)n3)c2C(N)=O)C1` (stereo not drawn), 99%.

For `CCOc1ccc2nc(NCCNC(=O)NCc3ccccc3)c(C#N)cc2c1`, the survival is 98%. The figure for `Fc1ccccc1N1CCN(Cc2nnc(-c3ccc4c(c3)OCO4)o2)CC1` is 85%.

The values above are taken from PubChem BioAssay AID463173 (ICCB-Longwood Screening Facility, Harvard Medical School, 2010).
